The term inhibition denotes the relative decrease from the control value, in per cent.

Several values for one entry are separate records, joined by “and”; a condition that tells them apart may be missing. Identical values can stand only once. The whole screen tested about 370,000 compounds, of which about 2,800 (0.76%) were called active. Rule as the data show it: active = inhibition above about 21%; inactive = the rest. Shown is part of a subset that was picked to be rich in actives. Where a structure was tested more than once in an assay, its records may differ in their call.

Chain of E3 ubiquitin-protein ligase UHRF1 (Homo sapiens) (Q96T88 whole entry, looked up, the tested form may be a part): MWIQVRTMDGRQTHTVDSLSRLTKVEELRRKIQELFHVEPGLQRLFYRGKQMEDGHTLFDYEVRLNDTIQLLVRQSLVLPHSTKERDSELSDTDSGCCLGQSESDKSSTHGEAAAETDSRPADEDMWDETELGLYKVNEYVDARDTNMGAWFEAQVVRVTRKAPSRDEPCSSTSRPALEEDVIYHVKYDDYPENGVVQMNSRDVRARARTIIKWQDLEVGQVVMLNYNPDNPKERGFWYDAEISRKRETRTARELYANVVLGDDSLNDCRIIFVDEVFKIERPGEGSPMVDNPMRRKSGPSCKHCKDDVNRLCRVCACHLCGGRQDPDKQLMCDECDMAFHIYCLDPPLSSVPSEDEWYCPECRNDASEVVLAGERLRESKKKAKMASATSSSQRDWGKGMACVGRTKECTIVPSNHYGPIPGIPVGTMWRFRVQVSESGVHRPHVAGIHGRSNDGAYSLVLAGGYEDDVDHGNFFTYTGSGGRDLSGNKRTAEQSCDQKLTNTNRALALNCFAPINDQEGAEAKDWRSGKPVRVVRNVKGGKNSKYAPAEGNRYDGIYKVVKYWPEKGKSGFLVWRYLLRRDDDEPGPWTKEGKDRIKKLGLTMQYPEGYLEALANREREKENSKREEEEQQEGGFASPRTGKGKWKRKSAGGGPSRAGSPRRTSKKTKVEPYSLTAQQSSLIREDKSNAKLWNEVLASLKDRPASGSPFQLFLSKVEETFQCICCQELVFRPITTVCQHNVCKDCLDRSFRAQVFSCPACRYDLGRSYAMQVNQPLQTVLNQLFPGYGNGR

This experiment concerns the target E3 ubiquitin-protein ligase UHRF1 (Homo sapiens) (UniProt Q96T88). In words: UHRF1 methylated DNA binding inhibitors, primary screen, counter-screen for MBD2 inhibitor project, biochemical, TR-FRET, human UHRF1, single concentration (AID 687016).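 Also: UHRF1 SRA domain binding a hemimethylated CpG hairpin DNA probe; 0% = median of test compound wells and 100% = reference inhibitor.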 As to conditions: UHRF1 binding to methylated oligo, at 4.4 µM, stronger effect = higher value. (Counterscreens check selectivity or assay interference.)
Turning to `CC(C)(C)C(=O)Nc1ccc(-c2cn3cccnc3n2)cc1`, the inhibition was -3.25% (inactive).
On to `COC(=O)[C@]12C[C@H](CC(=O)NCCCN3CCCC3=O)C(=O)N(CCc3ccc(OC)c(OC)c3)C1=C[C@H](COCc1ccccc1)O[C@@H]2C`, for which the inhibition is -1.34% (inactive).
As for `CCCCC(=O)N[C@@H]1CC[C@@]23CCCN2C(=O)CCC[C@H]3[C@H]1C`, the inhibition is -2.76% (inactive).
Then `CC(=O)c1cc(-c2ccc3ccccc3c2)c(=O)n2c1CCC2`, with -1.09% (inactive); and `Cc1cc(C(=O)NN=C/C=C/c2ccco2)n[nH]1`, with 5.21% (inactive); and `CCN(CC)CCOc1ccc2c(c1)C(=NNC(=O)c1ccccn1)c1cc(OCCN(CC)CC)ccc1-2`, with 105% (active).
Then `Cc1ccc(C)c(NC(=O)CCS(=O)(=O)c2ccccc2)c1`, with 5.41% (inactive); and `O=C(NC1CCC1)c1ccc(C#CC2CC2)cn1`, with 1.8% (inactive); and `COc1ccc(CN2C(=O)N3Cc4cc(OC)ccc4C3CS2(=O)=O)cc1` (configuration not stated), with -0.8% (inactive).
Then `CC(=O)c1ccccc1NC(=O)COC(=O)C1COc2ccccc2O1` (configuration not stated), with 6.15% (inactive); and `C=CCn1c(SCC(N)=O)nnc1-c1ccccc1OC`, with -0.8% (inactive); and `CN(C(=O)COC(=O)c1cc(-c2ccco2)nc2ccccc12)C1CCS(=O)(=O)C1` (configuration not stated), with 52.1% (active).
As for `CN(C)S(=O)(=O)c1cccc(C(=O)N/N=C\c2ccco2)c1`, the inhibition is -2.24% (inactive).
The same measure for `COc1ccc(-c2nn(-c3ccccc3)cc2CN2CCCO2)c(F)c1`: -0.87% (inactive); for `CC(=O)c1ccc(OCC(=O)N(C)C2CCS(=O)(=O)C2)cc1` (configuration not stated): 1.81% (inactive); for `CC(=O)OC12CCCN(C1)/C(=C/c1ccncc1)C2` (configuration not stated): 3.27% (inactive).
Consider `OC(c1ccccc1)C(CN1CCOCC1)c1ccccc1` (configuration not stated), for which the inhibition was -2.23% (inactive).
In the case of `CCOC(=O)C1CCN(C(=O)C(C)(C)NC(=O)Nc2ccc(F)c(F)c2)CC1`, the inhibition is 2.59% (inactive).
As to `CC1CN(CCOc2ccccc2[N+](=O)[O-])CC(C)O1` (configuration not stated), the inhibition was 0.96% (inactive).
For the compound `CC(=O)Nc1ccccc1Sc1ccc2c3c(cccc13)C(=O)N(c1ccc(C)cc1)C2=O`, the inhibition is 21.6% (active).
`C[C@H]1[C@H](NC(=O)c2cccc(N(C)C)c2)CC[C@@]23CCCN2C(=O)CCC[C@@H]13`: the inhibition was 0.44% (inactive).
The same measure for `CN(C)C(=O)c1cccc(-c2cnc3c(NC=O)cc(-c4ccc(C(=O)N5CCOCC5)cc4)cn23)c1`: -6.57% (inactive); for `Cc1noc(C)c1NC(=O)Nc1ccc2c(c1)C(=O)N([C@H](C)CO)C[C@H](C)[C@@H](CN(C)C(=O)Nc1ccc(C(F)(F)F)cc1)O2`: -2.17% (inactive).
Then `Cc1cc(C)c(OCCN2CC(C)OC(C)C2)c(Br)c1` (configuration not stated), with 22.5% (active).
The same measure for `O=C(CN1CCN(c2ccc(O)cc2)CC1)Nc1ccc(-c2ccccc2)cc1`: -0.69% (inactive); for `COc1ccc(C2NC(=O)N(C)C(C)=C2[N+](=O)[O-])cc1` (configuration not stated): 0.56% (inactive); for `COC(=O)[C@]12C[C@H](CC(=O)NCc3ccccc3)C(=O)N(Cc3ccccc3)C1=C[C@H](COCc1ccccc1)O[C@@H]2C`: 3.31% (inactive).
As to `Cc1ccc(-c2nnc(SCC(=O)Nc3ccc(Oc4ccccc4)cc3)n2Cc2ccco2)cc1`, the inhibition is -0.31% (inactive).
The same measure for `CCCCNC(=O)C[C@@H]1C(=O)N(CCc2ccc(Cl)cc2)C2=CCCC[C@]21C(=O)OCC`: -3.97% (inactive).
Then `CCC(=O)c1c(CC)c2n3c1=CC[C@H]3CC(Br)C=2` (some centres not stated), with 1.95% (inactive); and `Cc1ccnc(-n2sc3ccccc3c2=O)n1`, with 21.5% (active); and `Cc1cc([N+](=O)[O-])nn1CC(=O)Nc1ccc(Cc2ccncc2)cc1`, with -2.12% (inactive).
The same measure for `CC(C)(C)c1ccc(C(=O)Nc2cc(Cl)c(Br)cc2C(=O)O)cc1`: 3.66% (inactive).
As to `CCC(O)C1CCN(Cc2cn(-c3ccc(OC)cc3)nc2-c2cccc(F)c2)CC1` (configuration not stated), the inhibition is 0.5% (inactive).
The same measure for `COc1cc2[nH]c(=S)n(Cc3ccc(C)o3)c(=O)c2cc1OC`: -2.92% (inactive).
Regarding `Cc1cc(Br)cn2c(Cc3ccccc3C(F)(F)F)c(C3CCCCC3)nc12`, the inhibition is 11.3% (inactive).
The same measure for `Nc1ncnc2c1ncn2C1OC(CO)CC1O` (configuration not stated): 60.9% (active); for `COC(=O)C1CN(Cc2ccc(F)cc2)CCS(=O)(=O)N1Cc1ccc(Cl)cc1` (configuration not stated): 2.67% (inactive); for `O=C(NCCCNC(=O)c1ccccc1Cl)c1cnccn1`: 4.5% (inactive).
The same measure for `COc1cc(C(=O)OC2CCOC2=O)c([N+](=O)[O-])cc1OC` (configuration not stated): 22.8% (active); for `Cc1cc(/C=N/n2cnnc2)c(C)n1-c1ccc2ncccc2c1`: 0.89% (inactive); for `CCOc1ccc(-n2c(SCC(=O)Nc3cc(C)c(NC(=O)c4ccccc4)cc3OC)nnc2-c2cccs2)cc1`: -0.28% (inactive).
Turning to `O=S1(=O)c2c(NCc3ccco3)cccc2Oc2ccccc2CN1Cc1cn(Cc2cccc(C(F)(F)F)c2)nn1`, the inhibition is 3.97% (inactive).
The same measure for `COc1ccc(C(C)C)cc1-c1ccc2nncn2c1`: 42.2% (active); for `CCOC(=O)[C@]12CCCC=C1N(Cc1ccc(OC)cc1)C(=O)[C@@H]2CC(=O)N1CCOCC1`: -0.91% (inactive).
Then `CS(=O)(=O)c1cccc(-c2ccc3nncn3c2)c1`, with 4.75% (inactive); and `Cc1cc(NS(=O)(=O)c2ccc(NC(=O)CSc3nnc(-c4ccc(C(C)(C)C)cc4)n3Cc3ccco3)cc2)nc(C)n1`, with -1.86% (inactive); and `O=C(c1ccccc1)c1ccc(-c2ccccc2C(=O)NC2CCCCN(Cc3ccc(Cl)cc3)C2=O)cc1` (configuration not stated), with -0.04% (inactive).
The same measure for `O=C(Cn1c[n+](CC(=O)c2ccc([N+](=O)[O-])cc2)cn1)c1ccc([N+](=O)[O-])cc1`: 50.5% (active) and -2.04% (inactive); for `COc1ccc(CCNC(=O)CN(c2ccccc2)S(=O)(=O)c2ccccc2)cc1`: 1.05% (inactive); for `CN(C(N)=NC(=O)/C=C/c1ccccc1)C(C#Cc1ccccc1)Cc1ccccc1` (configuration not stated): -1.59% (inactive).
Turning to `CCN(Cc1ccccc1)C(=O)CSc1nc(C)cc2c1C(=O)OC2`, the inhibition is 26% (active).

The values are drawn from PubChem BioAssay AID687016 (The Scripps Research Institute Molecular Screening Center, 2013).
